# According to PubChem BioAssay AID1851 (National Center for Advancing Translational Sciences (NCATS), 2009):
# Where “and” joins values, the source holds several entries; their conditions need not be identical. Equal values may be shown once. Out of some 16,000 compounds screened, about 5,800 (36%) were called active. Inconclusive results (about 23%) are left out. Calls come from the whole dose curve; as a rule, active = well fitted curve in the direction sought with a large enough effect; inconclusive = small, poorly fitted or top-dose-only effect, or effect the other way; inactive = no such curve, though single readings can be large or run the other way. The list shows a part of the results. More than one record can exist for a structure, and the calls need not agree.
# Biological target: Cytochrome P450 2C19 (Homo sapiens) (UniProt P33261)
# Sequence (P33261 whole entry, looked up): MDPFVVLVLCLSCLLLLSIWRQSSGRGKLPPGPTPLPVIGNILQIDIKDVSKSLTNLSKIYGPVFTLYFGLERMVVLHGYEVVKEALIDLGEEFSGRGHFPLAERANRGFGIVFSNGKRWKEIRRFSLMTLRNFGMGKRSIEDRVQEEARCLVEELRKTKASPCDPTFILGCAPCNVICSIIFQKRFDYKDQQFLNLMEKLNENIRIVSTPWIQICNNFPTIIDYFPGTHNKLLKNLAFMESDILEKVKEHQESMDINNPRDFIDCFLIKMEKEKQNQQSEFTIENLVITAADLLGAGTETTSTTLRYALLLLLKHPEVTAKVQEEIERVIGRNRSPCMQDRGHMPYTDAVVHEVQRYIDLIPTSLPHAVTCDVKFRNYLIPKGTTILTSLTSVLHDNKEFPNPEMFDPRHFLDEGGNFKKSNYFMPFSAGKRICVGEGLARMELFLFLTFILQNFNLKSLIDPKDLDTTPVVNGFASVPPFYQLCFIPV
# Test: Cytochrome panel assay with activity outcomes
# Conditions: recombinant CYP, pro-luciferin dealkylation, luminescence, p450-cyp2c19; series mostly up to 57.1 µM
# % is set by controls: 0 for no effect and ±100 for the full control effect.
Structure (SMILES),AC50,"activity, negative = inhibition"
CCCN1CCO[C@@H]2c3cc(O)ccc3OC[C@@H]21,10 µM (active),–
CCN(CC)c1ccc(/C=C2/C(=O)NC(=O)N(CC3CCCO3)C2=O)cc1 (stereo not given),7.08 µM (active),–
CC(C)Oc1cccnc1N(C)C1CCN(Cc2ccccc2)CC1,inactive,–
CN1CCC(c2c[nH]c3ccc(O)cc23)CC1,inactive,–
COC(=O)[C@@H]1c2cc3c(c(O)c2[C@@H](O)C[C@]1(C)O)C(=O)c1c(O)cc2c(c1C3=O)O[C@H]1O[C@@]2(C)[C@@H](O)[C@H](N(C)C)[C@H]1O,–,-43.8% [at 11.4 µM] (inactive)
CC(=Nc1c(C)n(C)n(-c2ccccc2)c1=O)c1c(O)n(Cc2ccccc2)c(=O)[nH]c1=O,inactive,–
c1ccc2sc(C3(N4CCCCC4)CCCCC3)cc2c1,inactive,–
O=c1[nH]cnc2[nH]cc(CN3CCCCC3)c12,–,39.9% [at 11.4 µM] (inactive)
CN[C@H](Cc1ccccc1)c1cccc(OC)c1O,2 µM (active),–
Cc1cc(C)c(-n2c(O)c(C=NCCN3CCOCC3)c(=O)[nH]c2=O)c(C)c1,inactive,–
CC(C)N(CC[C@@](C(N)=O)(c1ccccc1)c1ccccn1)C(C)C,inactive,–
N#CCCN,inactive,–
O=c1c(O)c(-c2ccc(O)c(O)c2)oc2cc(O)cc(O)c12,inactive,–
Oc1ccc2c3c1O[C@H]1c4c(c5ccccc5n4Cc4ccccc4)C[C@]4(O)[C@H](C2)N(CC2CC2)CC[C@@]314,inactive,–
CC(O)(CS(=O)(=O)c1cccc(C(F)(F)F)c1)C(=O)Nc1ccc(C(F)(F)F)cc1 (stereo not given),0.794 µM (active),–
CC(C)CN1CC2(CCN(C(=O)Oc3ccccc3)CC2)C1,inactive,–
C=Cn1ccnc1P(=S)(c1nccn1C=C)C1CCCCC1,3.55 µM (active),–
COc1ccc2c(c1)CN([C@H](C)[C@@H]1CC[C@@H]3[C@H]4CC[C@H]5C[C@@H](O)CC[C@@]5(C)[C@H]4CC[C@]31C)CO2,1 µM (active),–
N[C@@]1(C(=O)O)CC[C@H](C(=O)O)C1,inactive,–
CC[C@H]1CN2CC[C@@H]1C[C@H]2[C@@H](O)c1ccnc2ccc(OC)cc12,inactive,–
COc1ccc(-n2nc(C(F)(F)F)cc2-c2ccc(Cl)cc2)cc1,7.94 µM (active),–
CCCN(CCC)[C@@H]1CCc2ccc(O)cc2C1,inactive,–
O=C1CCCN1CC#CCN1CCCC1,inactive and 158 nM (active),–
CCCN(CCC)[C@@H]1CCc2c(OC)cccc2[C@@H]1C,inactive,–

Structure (SMILES),AC50,"activity, negative = inhibition"
Ic1ccccc1CN[C@@H]1C2CCN(CC2)[C@H]1C(c1ccccc1)c1ccccc1,inactive,–
Cc1ccc(S(=O)(=O)NCC2CCC(C(=O)N3CCC4(CC3)OCCO4)CC2)cc1 (stereo not given),14.1 µM (active),–
Cc1c2cc[n+](CCN3CCCCC3)cc2c(C)c2c1[nH]c1ccc(O)cc12,–,17.2% [at 11.4 µM] (inactive)
CC[C@]1(C2=NCCN2)Cc2ccccc2O1,inactive,–
COc1cc(C[C@H](C)N)c(OC)cc1I,inactive,–
CN1CCN(c2ccc3ccccc3n2)CC1,inactive,–
[N-]=[N+]=CC(=O)CC[C@H](N)C(=O)O,–,0.0153% [at 11.4 µM] (inactive)
c1ccc(CN2CCCC3(CCNCC3)C2)cc1,inactive,–
COC(=O)[C@H]1C(=O)c2ccccc2O[C@@](C(=O)OC)(c2ccccc2)[C@@H]1c1ccccc1,–,-43% [at 11.4 µM] (inactive)
CN1CCCC2(CCN(C(=O)c3ccncc3)CC2)C1,inactive,–
Oc1ccc2c3c1O[C@@H]1c4[nH]c5c(c4C[C@@]4(O)[C@@H](C2)N(CC2CC2)CC[C@]314)C[C@]1(O)[C@@H]2Cc3ccc(O)c4c3[C@@]1(CCN2CC1CC1)[C@H]5O4,inactive,–
Nc1ncnc2c1ncn2[C@@H]1O[C@@H](COP(=O)(O)CP(=O)(O)OP(=O)(O)O)[C@H](O)[C@@H]1O,inactive,–
CO[C@H]1C=C2CCN(C)[C@@H]2[C@@H]2c3cc4c(cc3C(=O)O[C@H]21)OCO4,inactive,–
CCCN1CCC[C@H](c2cccc(O)c2)C1,inactive,–
CCCN1CCc2cc(O)cc3c2[C@H]1Cc1ccc(O)c(O)c1-3,inactive,–
c1ccc(CN2CC[C@@]3(CCCNC3)C2)cc1,inactive,–
NCCCC[C@H](N[C@@H](CCc1ccccc1)C(=O)O)C(=O)N1CCC[C@H]1C(=O)O,inactive,–
CC(=O)O/C(=C1/C[C@H]2[C@@H]3CC=C4C[C@@H](OC(C)=O)CC[C@]4(C)[C@@H]3CC[C@]2(C)C1=O)C(F)(F)F,–,10.6% [at 11.4 µM] (inactive)
COC(=O)C[C@](O)(CCCC(C)(C)O)C(=O)O[C@@H]1C(OC)=C[C@]23CCCN2CCc2cc4c(cc2[C@H]13)OCO4,inactive,–
N[C@H](C(=O)O)c1cc(=O)[nH]o1,inactive,–
CN(C)[C@@H]1C(=O)C(C(N)=O)=C(O)[C@]2(O)C(=O)C3=C(O)c4c(O)cccc4[C@@](C)(O)[C@H]3[C@H](O)[C@@H]12,inactive,–
Nc1ccc(CCN2CCN(c3cccc(C(F)(F)F)c3)CC2)cc1,7.94 µM (active),–
COC(=O)c1[nH]c2ccc(Br)cc2c1NC(=O)Oc1ccccc1,11.2 µM (active),–
COc1cc2c(cc1OC)[C@H](C)NCC2,–,-21.2% [at 25.6 µM] (inactive)

Structure (SMILES),AC50,"activity, negative = inhibition"
CCCN(CCC)[C@@H]1CCc2cccc(O)c2C1,inactive,–
NC(N)=NS(=O)(=O)c1ccc(N)cc1,inactive,–
O=C(O)[C@@H]1[C@H](C(=O)O)[C@]2(Cl)C(Cl)=C(Cl)[C@@]1(Cl)C2(Cl)Cl,–,-2.94% [at 11.4 µM] (inactive)
CC(NCc1ccc(Cl)cc1)C(O)c1ccccc1 (stereo not given),0.355 µM (active),–
Oc1ccc(CCNCc2cc3c(cc2Br)OCO3)cc1,5.01 µM (active),–
CC(O)(CS(=O)(=O)c1cccc(C(F)(F)F)c1)C(=O)Nc1cccc(C(F)(F)F)c1 (stereo not given),2.51 µM (active),–
Nc1nc(N)c(Cn2ccnc2)c(=O)[nH]1,–,32.7% [at 11.4 µM] (inactive)
Cc1o[nH]c(=O)c1C[C@@H](N)C(=O)O,inactive,–
C=C(C)[C@H]1Cc2c(ccc3c2O[C@H]2COc4cc(OC)c(OC)cc4[C@@H]2C3=O)O1,2.51 µM (active),–
NCC1(CC(=O)O)CCCCC1,inactive,–
O=C(O)/C=C\c1ccc[c]([Sb](=[O])([OH])[OH])c1,–,-11.2% [at 11.4 µM] (inactive)
CC[C@]1(OC(=O)CN)C(=O)OCc2c1cc1n(c2=O)Cc2cc3ccccc3nc2-1,–,17% [at 11.4 µM] (inactive)
CC[C@@H](CO)Nc1nc(NCc2ccccc2)c2ncn(C(C)C)c2n1,inactive,–
O=C(O)[C@H]1[O][Sb][O][C@@H](C(=O)O)C1O (stereo not given in full),–,15.3% [at 11.4 µM] (inactive)
O=C(CN1CCCCC1)Nc1ccc(Br)cc1C(=O)c1ccccc1Cl,7.94 µM (active),–
C[N+]1([O-])[C@@H]2CC(OC(=O)[C@@H](CO)c3ccccc3)C[C@@H]1[C@H]1O[C@H]12 (stereo not given in full),inactive,–
NC(N)=Nc1ccc2[nH]c3c(c2c1)C[C@]1(O)[C@@H]2Cc4ccc(O)c5c4[C@]1(CCN2CC1CC1)[C@@H]3O5,inactive,–
O=C(Nc1ccc(Cl)cc1C(=O)c1ccccc1)c1ccco1,4.47 µM (active),–
NNC(N)=O,inactive,–
CP(=O)(O)CCCN,inactive,–
C=CCN1CCC2(C)c3cc(O)ccc3C[C@H]1[C@H]2C,inactive,–
C/C(O)=C(/C#N)C(=O)Nc1cc(Br)ccc1Br,inactive,–
Cc1sc2c(c1C)C(c1ccc(C(C)(C)C)cc1)=NCC(=O)N2CC(=O)Nc1nccs1,6.31 µM (active),–
C[C@H](Br)CN(C[C@H](C)Br)c1ccc2c(c1)Cc1ccccc1-2,2.51 µM (active),–

Structure (SMILES),AC50,"activity, negative = inhibition"
C[C@@]12CC[C@H]3[C@@H](CCC4=C(O)C(=O)CC[C@]43C)[C@H]1CCC2=O,inactive,–
O=c1cc(-c2ccc(O)c(O)c2)oc2cc(O)cc(O)c12,inactive,–
NC(N)=NCCN=C(N)N,–,-3.51% [at 11.4 µM] (inactive)
c1ccc2c(c1)OC[C@@H](C1=NCCN1)O2,inactive and 7.94 µM (active),–
CN1C(=O)CCS(=O)(=O)[C@@H]1c1ccc(Cl)cc1,inactive,–
CCCn1c(=O)c2[nH]c(C3CCCC3)nc2n(CCCOC(=O)c2ccc(S(=O)(=O)F)cc2)c1=O,inactive,–
C[C@]12CC[C@H]3c4ccc(O)cc4CC[C@@H]3[C@H]1CC[C@@H]2OP(=O)(O)O,–,34.7% [at 11.4 µM] (inactive)
N[C@@H](CSC1c2ccccc2-c2ccccc21)C(=O)O,–,-32.5% [at 11.4 µM] (inactive)
CC(C)[C@H](CO)Nc1nc(Nc2cccc(Cl)c2)c2ncn(C(C)C)c2n1,inactive,–
CCCN1CCC[C@@H]2Cc3[nH]ncc3C[C@H]21,inactive,–
Cn1c(=O)c2[nH]cnc2n(C)c1=O.[CH2-][C@H](Cc1cccc2cc(C(=O)O)c(=O)oc12)OC.[Hg].[OH-],–,27.4% [at 11.4 µM] (inactive)
CC(C)c1ccc(C(c2c(O)c3ccccc3oc2=O)c2c(O)c3ccccc3oc2=O)cc1,–,-40.6% [at 11.4 µM] (inactive)
CC12CN3CC(C)(CN(C1)C31CCSCC1)C2=O,inactive,–
CC(C)CN1CCCC2(CCN(C(=O)c3ccncc3)CC2)C1,inactive,–
CN(C)C(=O)Oc1ccc[n+](C)c1,inactive,–
N#Cc1ccc(CN2CC[C@@]3(CCCNC3)C2)cc1,inactive,–
CCCCC1(CCCC)C(=O)NC(=Nc2cccc(C)c2)NC1=O,2.24 µM (active),–
CCNC[C@H](O)c1cccc(O)c1,–,-8.41% [at 25.6 µM] (inactive)
OCc1cnc[nH]1,inactive,–
CN1CCc2cc3c(cc2[C@@H]1[C@@H]1OC(=O)c2c1ccc1c2OCO1)OCO3,0.0501 µM (active),–
NC[C@@H](CC(=O)O)c1ccc(Cl)cc1,inactive,–
N#Cc1ccc(CN2CCC3(CC2)CCN(C(=O)Oc2ccccc2)CC3)cc1,inactive,–
O=C(CCN1CC2CCC(CC2)C1)c1cccs1,–,-19% [at 11.4 µM] (inactive)
